Assay results: the supplement of paper PMC9334596
Values joined by “and” are separate entries in the source; they are usually repeats but may differ in a detail not shown here. Identical values can stand only once. The full ranking holds about 5,300 compounds; the median of “PER2::LUC luminescence relative to vehicle control” is about 0.96, and the highest 2% start at about 1.3. For the sample, the highest values were picked, then their nearest neighbours and some compounds at random.

Test system: mPer2Luc MEF
Assay: PER2::LUC luminescence relative to vehicle control (fold of vehicle); higher = higher PER2::LUC reporter signal
Conditions: 10 µM
Procedure, shortened: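 In 384-well plates, ~3000 mPer2Luc reporter mouse embryonic fibroblasts per well were cultured in DMEM with 10% FBS at 37 °C and 5% CO2 for 48 h before compounds from commercial libraries were added at 10 μM. ONE-Glo luciferase readings were taken 24 h and 30 h after treatment. Each value is PER2::LUC luminescence given as fold of vehicle control.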

SMILES | PER2::LUC luminescence (time after treatment 24 h) | PER2::LUC luminescence (time after treatment 30 h)
COC(=O)N[C@H](C(=O)NNC[C@H](O)[C@H](Cc1ccccc1)NC(=O)[C@@H](NC(=O)OC)C(C)(C)C)C(C)(C)C | 0.974 | 0.963
CC(C)=CCC[C@@H](C)[C@H]1CC[C@@]2(C)C3=C(CC[C@]12C)[C@@]1(C)CC[C@H](O)C(C)(C)[C@@H]1CC3 | 1.06 | 0.995
O=c1cc(-c2ccccc2)oc2ccc(O)cc12 | 1.47 | 1.89
O=C(O)c1ccccc1 | 0.918 | 0.766
CCOC(=O)COc1ccc2c(=O)cc(-c3ccccc3)oc2c1 | 1.06 | 1.08
CC(=O)OC/C=C(C)/C=C/C=C(C)/C=C/C1=C(C)CCCC1(C)C | 0.964 | 0.832
CC[C@@H](C)[C@@H](O)[C@H](C)C(=O)[C@H](C)/C=C(\C)C[C@H](C)[C@@H]1OC(=O)[C@H]1CC | 1.06 | 0.925
COc1ccc(CC(=O)c2ccc(O)cc2O)cc1 | 1.63 | 1.51
Clc1cccc(COc2cncc(N3CCNCC3)n2)c1 | 0.246 | 0.301
NCC(O)CC(=O)O (centres undefined) | 1.23 and 1.06 | 1.56 and 0.991
CN(CCCNC(=O)c1ccc2nc3c(c(Cl)c2c1)CCCC3)Cc1ccccc1 | 0.848 | 0.958
O=[N+]([O-])c1cn(CCN2CCOCC2)cn1 | 0.977 | 0.974
CC(=O)N[C@H]1[C@H]([C@H](O)[C@H](O)CO)O[C@@](Oc2c[nH]c3ccc(Br)c(Cl)c23)(C(=O)O)C[C@@H]1O | 1 | 0.967
COc1ccc(C(C)=O)c(O)c1 | 0.967 | 0.936
COc1ccc(-c2cc(=O)c3c(O)cc(O)cc3o2)cc1O | 0.933 | 1.03
CC1(C)CCC[C@](C)([C@H]2CC[C@]3(C)[C@@H]2[C@H](O)C[C@@H]2[C@@]4(C)CC[C@H](O)C(C)(C)[C@@H]4CC[C@]23C)O1 | 1.02 | 1.02
CCCCC[C@H](O)/C=C/[C@@H]1[C@@H](C/C=C\CCCC(=O)O)[C@H](O)C[C@H]1O | 1.1 | 1.1
O=C1NC(=O)/C(=C/c2ccc3c(c2)OC(F)(F)O3)S1 | 1.31 and 1.12 | 1.42 and 1.06
CC1(C)[C@@H](OC(=O)CCC(=O)O)CC[C@]2(C)[C@H]3C(=O)C=C4[C@@H]5C[C@@](C)(C(=O)O)CC[C@]5(C)CC[C@@]4(C)[C@]3(C)CC[C@@H]12 | 0.965 and 0.646 | 0.891 and 1.01
C[C@]12CC[C@@H]3c4ccc(O)cc4CC[C@H]3[C@@H]1C[C@H](O)[C@@H]2O | 1.07 | 0.987
NC1(C(=O)O)CCc2cc(C(=O)O)ccc21 (centres undefined) | 0.992 | 0.984
O=C(Nc1ccc(C(O)(C(F)(F)F)C(F)(F)F)cc1)c1ccc(C(F)(F)F)cc1 | 0.687 | 0.47
O=c1cc(-c2ccccc2)oc2cc(O)c(O)c(O)c12 | 1.13 | 1.1
O=C(/C=C/c1ccc(O)c(O)c1)OCCc1ccccc1 | 0.173 | 0.361
Nc1ncnc2c1ncn2[C@@H]1O[C@H](CO)C[C@@H]1O | 0.952 | 0.956
CCC[C@@H]1C[C@@H](C(=O)N[C@@H]([C@H]2O[C@H](SC)[C@H](O)[C@@H](O)[C@H]2O)[C@@H](C)O)N(C)C1 | 0.932 and 0.965 | 0.909 and 0.803

SMILES | PER2::LUC luminescence (time after treatment 24 h) | PER2::LUC luminescence (time after treatment 30 h)
CC[C@H](CC[C@@H](C)[C@H]1CC[C@H]2[C@@H]3CC=C4C[C@@H](OC(C)=O)CC[C@]4(C)[C@H]3CC[C@]12C)C(C)C | 1.04 | 1.02
N[C@H](C(=O)O)c1ccc(O)c(C(=O)O)c1 | 1.02 | 0.987
COc1ncnc(NS(=O)(=O)c2ccc(N)cc2)c1OC | 0.986 | 0.84
O=C(Nc1ncc([N+](=O)[O-])s1)c1ccc([N+](=O)[O-])c(Cl)c1 | 0.928 | 1.22
OC[C@H]1O[C@@H](O[C@@H]2[C@@H](CO)OC(O)(CO)[C@H]2O)[C@H](O)[C@@H](O)[C@H]1O (mixture of isomers) | 1.12 | 1.37
O=C(O)[C@@]1(CCCCCCOc2ccc(Cl)cc2)CO1 | 0.936 | 1.01
FC(F)(F)c1ccccc1-n1ccnc1 | 0.975 | 0.907
CCO/N=C1\c2ccccc2-c2nc(C#N)c(C#N)nc21 | 0.664 | 0.619
CC1(C)[C@@H](O)CC[C@]2(C)[C@H]3C(=O)C=C4[C@@H]5C[C@@](C)(C(=O)O)CC[C@]5(C)CC[C@@]4(C)[C@]3(C)CC[C@@H]12 | 1.22 and 0.966 | 1.5 and 0.907
O=Cc1ccc2cccc(O)c2n1 | 1.1 | 0.962
CCN(CC)CCNC(=O)c1ccc(N)cc1 | 1.11 | 1.27
CC(=O)CCCCn1cnc2c1c(=O)n(C)c(=O)n2C | 0.931 | 0.944
OCc1cc2c(cn1)[nH]c1ccccc12 | 0.851 | 0.873
CC(C)C[C@H](NC(=O)[C@H](CCC(N)=O)NC(=O)[C@H](CCCCN)NC(=O)[C@H](CCC(N)=O)NC(=O)[C@@H](N)CCC(=O)O)C(=O)N[C@@H](CCC(N)=O)C(=O)O | 1.03 | 0.938
C[n+]1ccc(C=Cc2ccc3ccccc3c2)cc1 | 0.908 | 1.07
CCc1c(C(=O)NNC(=O)[C@@H](O)c2cc(F)cc(F)c2)ccc(O)c1C | 1.02 | 1.09
COc1cc(C)c(/C=C/C(C)=C/C=C/C(C)=C/C(=O)O)c(C)c1C | 1.82 | 2.04
CCCC(=O)NCCc1c(I)[nH]c2ccc(OC)cc12 | 0.668 | 0.814
C/C(=C\C(=O)Nc1ccccc1C(=O)O)c1ccc2ccccc2c1 | 1.53 | 1.46
O=C(Nc1ccc(C(=O)O)c(O)c1)c1ccccc1 | 1.03 | 1.13
COc1ccc2[nH]c([S@@+]([O-])Cc3ncc(C)c(OC)c3C)nc2c1 | 1.02 and 1.01 and 1.11 | 1.01 and 0.923 and 1.08
C/C1=C/CCC(C)(O)/C=C\C(C(C)C)C(OC(=O)c2ccc(O)cc2)C1 (centres undefined) | 1.06 | 1.07
CCCCOc1ccc(CC(=O)NO)cc1 | 1.01 | 1.01
NC(=O)c1ccccc1Nc1ccnc(Nc2cccc(O)c2)n1 | 0.392 | 0.446
O=c1[nH]c2ccccc2c2ccccc12 | 1.19 | 0.972
CC(C)NC[C@@H](O)COc1ccc(CC(N)=O)cc1 | 1.01 | 0.958

SMILES | PER2::LUC luminescence (time after treatment 24 h) | PER2::LUC luminescence (time after treatment 30 h)
O=C(Nc1ccc(Cl)cc1CN1C(=O)c2ccccc2C1=O)c1ccccc1O | 1.03 | 1.02
CCCCC(=O)O[C@]1(C(=O)CO)[C@@H](C)C[C@H]2[C@@H]3CCC4=CC(=O)C=C[C@]4(C)[C@@]3(F)[C@@H](O)C[C@@]21C | 0.684 and 0.795 | 1.37 and 1.15
CC[N+](CC)(CC(=O)Nc1c(C)cccc1C)Cc1ccccc1 | 0.988 | 0.901
NCCOCCOCCNC(=O)Cc1ccc(Nc2nc(NCc3ccc(F)cc3)nc(NCC3CCCCC3)n2)cc1 | 1.09 | 1.03
O=C1C[C@@H](c2ccc(O)c(O)c2)Oc2cc(O)cc(O)c21 | 0.983 | 1.05
O=C(O)c1cc(=O)c2ccccc2[nH]1 | 1.08 | 0.931
COc1cc(OC)cc(C(=O)Nc2ccc(Cl)c(-c3nc4ccc(N(C)C)cc4[nH]3)c2)c1 | 0.977 | 1.35
CO[C@H]1C[C@H](O[C@@H]2/C(C)=C/C[C@@H]3C[C@@H](C[C@]4(CC[C@H](C)[C@H](C5CCCCC5)O4)O3)OC(=O)[C@H]3C=C(C)/C(=N\O)[C@H]4OCC(=C/C=C/[C@@H]2C)[C@@]34O)O[C@@H](C)[C@@H]1O | 0.989 | 0.929
O=C(Nc1ccccc1)C12C=C1C(=NO)c1ccccc1O2 (centres undefined) | 1.08 | 0.974
CC1=C(/C=C/C(C)=C/C=C/C(C)=C/C=C/C=C(C)/C=C/C=C(C)/C=C/C(=O)[C@]2(C)C[C@@H](O)CC2(C)C)C(C)(C)C[C@H](O)C1 | 0.964 | 0.922
CCOc1ccc2nc(S(N)(=O)=O)sc2c1 | 1.19 | 1.28
O=C(O)c1cccc(-c2noc(-c3ccccc3F)n2)c1 | 1.69 | 2.11
CCCCCCCC(=O)CCc1ccc(O)c(OC)c1 | 1.04 | 0.901
COc1ccc(-c2coc3cc(O)ccc3c2=O)cc1 | 1.77 | 1.97
C=CCO/N=C1\c2ccccc2-c2nc(C#N)c(C#N)nc21 | 0.778 | 0.699
O=C(O)Cc1cccc(OCCCN(Cc2cccc(C(F)(F)F)c2Cl)CC(c2ccccc2)c2ccccc2)c1 | 1.4 | 1.47
CC(=O)Nc1ccc(OC(=O)c2ccccc2O)cc1 | 0.934 | 1.02
COc1ccc(SC(=O)N[C@@H](CCC(=O)O)C(=O)O)cc1 | 0.852 | 0.909
Nc1nc(Nc2ccc3c(c2)CCC(N2CCCC2)CC3)nn1-c1cc2c(nn1)-c1ccccc1CCC2 (centres undefined) | 0.438 | 0.375
COCCCOc1ccnc(C[S+]([O-])c2nc3ccccc3[nH]2)c1C (centres undefined) | 1.15 and 1.39 and 1.44 | 1.12 and 1.68 and 1.47
CC(=Cc1ccc(C(=O)O)cc1)c1ccc2c(c1)C(C)(C)CCC2(C)C | 1.66 | 1.52
O=C(OOC(=O)c1ccccc1)c1ccccc1 | 1.2 | 0.843
Nc1nc(NC2CC2)c2ncn([C@H]3C=C[C@@H](CO)C3)c2n1 | 1.23 and 1.48 | 1.32 and 1.75
O=c1cc(-c2ccc(O)cc2)oc2cc(O)cc(O)c12 | 0.595 | 0.545
CSC[C@H]1O[C@@H](n2cnc3c(N)ncnc32)[C@H](O)[C@@H]1O | 0.938 | 0.773
